Measurements as given in PubChem BioAssay (NCI).
Compounds without any hit were thinned out: in the full panel of roughly 79,000, 15% have a hit. The source made the active and inactive calls. Rule as the data show it: active = growth inhibition above about 70%; inactive = the rest.

Experiments:
[1] = NCI Yeast Anticancer Drug Screen. Data for the rad50 strain (AID 155);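 also: 0% = growth of vehicle-only cultures of the same strain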; conditions: S. cerevisiae rad50 strain growth inhibition; at 50.0 µM; hits give high values
Outline: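 Growth of the mutant yeast was measured after compound exposure and referenced to vehicle-treated cultures.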

[2] = NCI Yeast Anticancer Drug Screen. Data for the mec2-1 strain (AID 157); conditions: S. cerevisiae mec2-1 strain, at 50.0 µM, hits give high values
Outline: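 mec2-1 yeast strain, carrying an alteration in DNA damage repair or cell cycle control, was exposed to compounds; growth inhibition was measured relative to vehicle-treated controls.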

[3] = NCI Yeast Anticancer Drug Screen. Data for the sgs1 mgt1 strain (AID 161);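 also: 0% = growth of cultures given vehicle only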; conditions: S. cerevisiae sgs1 mgt1 strain, at 50.0 µM, hits give high values
Outline: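 Compounds are added to genetically altered yeast, and growth is compared with cultures given vehicle alone to give percent inhibition.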

[4] = NCI Yeast Anticancer Drug Screen. Data for the cln2 rad14 strain (AID 165);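 also: 0% = growth equal to vehicle treated cultures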; conditions: S. cerevisiae cln2 rad14 strain, at 50.0 µM, hits give high values
Outline: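 Yeast carrying cln2 and rad14 alterations (cell cycle control and DNA damage repair) were exposed to compounds. Growth inhibition was measured against vehicle-treated controls.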

[5] = NCI Yeast Anticancer Drug Screen. Data for the bub3 strain (AID 167); conditions: S. cerevisiae bub3 mutant strain, at 50.0 µM, hits give high values
Outline: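 Whole-cell yeast assay. The mutant strain was incubated with compounds, and growth inhibition was determined by comparison with vehicle-treated cells.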

[6] = NCI Yeast Anticancer Drug Screen. Data for the mlh1 rad18 strain (AID 175); conditions: S. cerevisiae mlh1 rad18 strain growth inhibition; at 50.0 µM; hits give high values
Outline: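 Growth inhibition of the yeast strain was measured after compound exposure and expressed relative to vehicle-treated controls. The strain carries defined defects in DNA damage repair.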

Measured: growth inhibition

CCCCNc1nc(SC)nc2nc[nH]c12
inactive: [1] -9.35% | [2] -9.65% | [3] -41.1% | [4] -21.2% | [5] -26.4% | [6] -3.9%

CCSc1ccc(C)cc1
inactive: [1] 28.6% | [2] -3.15% | [3] -20.8% | [4] 26.5% | [5] -8.1% | [6] 12.6%

C1CCN(SN2CCCCC2)CC1
inactive: [1] -4.4% | [2] -15.7% | [3] -3.6% | [4] -13.2% | [5] 4.75% | [6] 5.7%

OCCOc1ccc(OCCO)cc1
inactive: [1] -2.1% | [2] -5.65% | [3] -8.95% | [4] -39.7% | [5] 9.9% | [6] -8.45%

C=CCSC(=S)Nc1nc2ccc(C)cc2s1
inactive: [1] -19.9% | [2] 4.75% | [3] 0.25% | [4] 0.2% | [5] -2.05% | [6] 2.1%

Oc1cccc2nc3ccccc3cc12
inactive: [1] 4.3% | [2] 1.15% | [3] 16.2% | [4] -10% | [5] 3% | [6] 9.6%

CC(=O)/C(=C/n1c(=S)[nH]c2ccccc21)C(=O)Nc1ccc([N+](=O)[O-])cc1
inactive: [1] -17.5% | [2] -2.75% | [3] -13.9% | [4] -8.9% | [5] -14.1% | [6] -13.2%

CCOc1ccccc1C(=O)N(CC)CC
inactive: [1] -8.55% | [2] -3.2% | [3] -4.6% | [4] -5.85% | [5] -9.8% | [6] -5.65%

Nc1ncnc2c1sc(=S)n2-c1ccccc1
inactive: [1] -5.3% | [2] 4.55% | [3] 13% | [4] -1% | [5] -12.7% | [6] -10.9%

CCCCn1cnc2c(SSc3ncnc4c3ncn4CCCC)ncnc21
inactive: [1] -11.6% | [2] -11.3% | [3] 5.1% | [4] 12% | [5] 22.4%
active: [6] 75.7%

O=S(=O)(N=S(c1ccccc1)c1ccccc1)c1ccccc1
inactive: [1] -67% | [2] -66.2% | [3] -63.1% | [4] -20.9% | [5] -59.6% | [6] -51.2%

Cc1nnc2n1N=C(c1ccc(O)c(O)c1O)CS2
inactive: [1] 2.9% | [2] -3.15% | [3] -4.7% | [4] 7.4% | [5] 1.75% | [6] -6.1%

CCCCCCC1(C=O)NC(=O)NC1=O (stereo unspecified)
inactive: [1] 4.2% | [2] -12% | [3] -11.2% | [4] -14.1% | [5] -4.6% | [6] -1.35%

CC(=O)NC1C(O)CC(OCCCSCCN)(C(=O)O)OC1C(O)C(O)CO (stereo unspecified)
inactive: [1] -6.25% | [2] -22.6% | [3] -23.1% | [4] 11.3% | [5] -16.8% | [6] -26.5%

N#Cc1c(NC(=S)NC(=O)c2ccccc2)nc2c(c1-c1ccccc1)CCCC2
inactive: [1] 28% | [2] 17.9% | [3] 30.1% | [4] 1.05% | [5] 17.4% | [6] 21.6%

O=C(OCCN1CCCCC1)C(c1ccccc1)C1(O)CCSCC1 (stereo unspecified)
inactive: [1] 9.6% | [2] 22.9% | [3] 32.6% | [4] 25.9% | [5] 17.9% | [6] 5.15%

CC(=O)C1CCCC(=O)/C=C/C(=O)O1 (stereo unspecified)
inactive: [1] 3.4% | [2] -12.8% | [3] -7% | [4] 5.8% | [5] 11.5% | [6] -18%

Nc1cccc2nsnc12
inactive: [1] 3% | [2] -36.6% | [3] -42.2% | [4] 30.1% | [5] -5.05% | [6] -15.7%

O=S(=O)(Oc1ccc(Cl)cc1)c1cccc(S(=O)(=O)Oc2ccc(Cl)cc2)c1
inactive: [1] 12.8% | [2] 1.6% | [3] -2.65% | [4] -5.55% | [5] 5.5% | [6] 1.8%

CCNC(=O)C1CC2C=CC1C2 (stereo unspecified)
inactive: [1] -1.25% | [2] 2.1% | [3] 4.2% | [4] 12.6% | [5] 3.05% | [6] 1.5%

C1CC2N=NC1C21CC1.[Cl][Cu][Cl]
inactive: [1] 1.2% | [2] 1.7% | [3] -3.75% | [4] -8.15% | [5] 8.7% | [6] -10%

CC1=NN(c2ccccc2)C(=O)/C1=C\c1ccc([N+](=O)[O-])cc1
inactive: [1] 25.9% | [2] 29.1% | [3] 28.4% | [4] 18.9% | [5] 18.4% | [6] 19.5%

CSCCCC(N)=O
inactive: [1] 1.85% | [2] -11.3% | [3] -1.5% | [4] 0.7% | [5] -10.2% | [6] 3.9%

CCOC1(OCC)C([N+](=O)[O-])=CC(=[N+]([O-])O)C=C1[N+](=O)[O-]
inactive: [1] 3.8% | [2] -4.1% | [3] -7.15% | [4] 3.75% | [5] -8.8% | [6] -21.2%

C1COC(C2=NCCO2)=N1
inactive: [1] -12.5% | [2] 2.6% | [3] -14.1% | [4] -42% | [5] 6.1% | [6] -0.4%

CCN(CC)c1nc(N(C)C)nc(N(C)C)n1
inactive: [1] -9% | [2] -4.3% | [3] 2.15% | [4] -7.25% | [5] 18.7% | [6] 7%

CC(=O)NCC1(c2ccccc2)CCN(CC2COc3ccccc3O2)CC1 (stereo unspecified)
inactive: [1] -15.3% | [2] -16.4% | [3] -15.2% | [4] 16% | [5] 17.1% | [6] 9.45%

N#CC(C#N)CN(C1=NCCO1)c1cccc2c1CCCC2
inactive: [1] -16.6% | [2] 8.4% | [3] -3.6% | [4] -24.6% | [5] -12.4% | [6] 14.3%

CN(C(=O)C1(C(=O)C=[N+]=[N-])CC1)c1ccccc1
inactive: [1] -3.8% | [2] -4.4% | [3] -14.8% | [4] 1.3% | [5] -2.55% | [6] 7.3%

CC1=CC(=O)/C(=C/N2C(=O)CNC2=S)C(=O)O1
inactive: [1] -49.1% | [2] -37.1% | [3] -13.8% | [4] 15.4% | [5] -4.25% | [6] -45.1%

COc1cc2c(cc1OC)C1CCN3CCCC3N1CC2 (stereo unspecified)
inactive: [1] -7.8% | [2] 7.6% | [3] 0.1% | [4] -14.9% | [5] 2.2% | [6] 3.3%

CCCCCCCCCCCCCCCCCCCCCCCCCCCC
inactive: [1] -8.5% | [2] -10.1% | [3] -16% | [4] -21.2% | [5] -4.55% | [6] -22.9%

Cc1ccc(S(=O)(=O)N2CCN(S(=O)(=O)c3ccc(C)cc3)CCN(S(=O)(=O)c3ccc(C)cc3)Cc3cc(Br)c(Br)cc3CN(S(=O)(=O)c3ccc(C)cc3)CC2)cc1
inactive: [1] -24.1% | [2] -6.05% | [3] -23.3% | [4] 17.6% | [5] -3.1% | [6] -10.3%

CCOC(=O)C(C#N)(CCC#N)CCC#N
inactive: [1] 26.3% | [2] 6.8% | [3] 9.05% | [4] -3.45% | [5] 9.4% | [6] 12.6%

CN(C)CC(c1ccccc1)C(O)(c1ccccc1)c1ccccc1 (stereo unspecified)
inactive: [1] -5.65% | [2] -2.75% | [3] -1% | [4] -45.9% | [5] -18% | [6] 3.05%

O=c1cnn(C2OC(CO)C(O)C2O)c(=S)[nH]1 (stereo unspecified)
inactive: [1] -4.45% | [2] -1.45% | [3] 28.6% | [4] 1.25% | [5] 26.1% | [6] -96.5%

Cn1ncc2c(=O)[nH]c(=S)[nH]c21
inactive: [1] -9.6% | [2] -4.4% | [3] -5.65% | [4] -32.1% | [5] -2.3% | [6] 3.6%

CC(=O)C1(C(C)=O)OC2c3ccccc3C=CN2C=C1C=O (stereo unspecified)
inactive: [1] 6.6% | [2] 1.35% | [3] 14.6% | [4] 4.45% | [5] 6.05% | [6] 11.1%

Nc1ccc(S(=O)(=O)O)cc1[N+](=O)[O-]
inactive: [1] 4.4% | [2] 3.8% | [3] -3.75% | [4] 1% | [5] 5.8% | [6] 12.6%

COc1ccc(C(=O)NNC(=O)c2ccccc2)cc1
inactive: [1] 11.9% | [2] -42.5% | [3] -14.8% | [4] 10.1% | [5] -1.1% | [6] -14.2%

O=C(Nc1ccc(C2=NCCN2)cc1)c1cncc(C(=O)Nc2ccc(C3=NCCN3)cc2)c1
inactive: [1] 5.2% | [2] 22.6% | [3] 16.4% | [4] 50% | [5] 8.95% | [6] 45.6%
